Active and inactive are the calls of the source. How the source made its calls: active means hit-call score of the fitted dose curve at least 0.9, where 1 is the maximum; inactive means score below 0.9.

In this assay the target is Signal transducer and activator of transcription 3 (Homo sapiens) (UniProt P40763). Kind of assay: ATG_STAT3_CIS: Attagene CIS-FACTORIAL HepG2 Assay for human Signal Transducer and Activator of Transcription 3 (STAT3) (AID 2282963). Conditions: HepG2, Attagene cis-factorial STAT3 reporter transcription; actives raise or lower the signal. As to the method: ATG_CIS is a cell-based, multiplexed-readout assay that uses HepG2, a human liver cell line, with measurements taken at 24 hours after chemical dosing in a 24-well plate.ATG_STAT3_CIS is one of 52 assay component(s) measured or calculated from the ATG_CIS assay. It is designed to make measurements of mRNA induction, a form of inducible reporter, as detected with fluorescence intensity signals by Reverse transcription polymerase chain reaction (RT-PCR) and Capillary electrophoresis technology.Data from the assay component ATG_STAT3_CIS was analyzed into 1 assay endpoint. This assay endpoint, ATG_STAT3_CIS, was analyzed with bidirectional fitting relative to DMSO as the negative control and baseline of activity. Using a type of inducible reporter, measures of mRNA for gain or loss-of-signal activity can be used to understand the reporter gene at the transcription factor-level as they relate to the gene STAT3. Furthermore, this assay endpoint can be referred to as a primary readout, because this assay has produced multiple assay endpoints where this one serves a reporter gene function. To generalize the intended target to other relatable targets, this assay endpoint is annotated to the dna binding intended target family, where the subfamily is stat protein.
Sequence of Signal transducer and activator of transcription 3 (Homo sapiens) (P40763 whole entry, looked up): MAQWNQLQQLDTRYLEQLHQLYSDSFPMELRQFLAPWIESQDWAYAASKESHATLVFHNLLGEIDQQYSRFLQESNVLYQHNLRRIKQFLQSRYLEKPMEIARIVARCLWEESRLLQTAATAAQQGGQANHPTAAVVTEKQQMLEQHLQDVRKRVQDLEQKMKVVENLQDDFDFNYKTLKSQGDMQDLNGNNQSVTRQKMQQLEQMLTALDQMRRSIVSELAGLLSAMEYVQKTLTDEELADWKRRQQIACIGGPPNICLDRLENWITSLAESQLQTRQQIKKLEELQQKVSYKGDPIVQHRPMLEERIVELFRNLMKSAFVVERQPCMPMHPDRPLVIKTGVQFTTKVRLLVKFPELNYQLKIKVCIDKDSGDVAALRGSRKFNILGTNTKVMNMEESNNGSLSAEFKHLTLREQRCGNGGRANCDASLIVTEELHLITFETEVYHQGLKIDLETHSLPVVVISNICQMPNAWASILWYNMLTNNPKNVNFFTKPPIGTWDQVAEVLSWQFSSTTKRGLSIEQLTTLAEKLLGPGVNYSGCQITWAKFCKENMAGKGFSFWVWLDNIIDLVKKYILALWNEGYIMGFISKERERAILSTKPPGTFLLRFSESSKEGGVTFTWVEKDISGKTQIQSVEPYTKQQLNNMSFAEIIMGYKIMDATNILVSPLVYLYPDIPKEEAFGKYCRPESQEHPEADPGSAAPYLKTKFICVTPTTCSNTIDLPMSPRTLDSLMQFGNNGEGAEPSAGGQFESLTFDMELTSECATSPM
Human liver HepG2 cells are transiently transfected with multiple reporter transcription units (MRTUs) in 6-well plates using FuGene 6 reagent (Roche; 3 ml FuGene/1 mg DNA). The MRTU constructs are regulated by a cis-regulating element (promoter). […] A major difference between the CIS and TRANS system is that in CIS activities of endogenous TFs are measured, whereas the TRANS assay evaluates changes in activities of exogenous, chimeric NR-Gal4 proteins. […] At the end of 24 hour incubation, total RNA was isolated using TriZol reagent (Invitrogen). The isolated RNA is then reverse-transcribed using oligo(dT) primer and Mo-MLV reverse transcriptase (Invitrogen) with DNAse I (Ambion) treatment for 30 min. The one-tenth of the produced cDNA was amplified by PCR using Taq DNA polymerase (Invitrogen) and two reporter sequence-specific primers. The PCR products were fluorescently labeled by primer extension with 6-arboxyfluorescein (6-FAM) 5'-labeled reporter sequence-specific primer (2 min at 95 C, 20 s at 68 C and 10 min at 72 C) and these products were digested with 5U of HpaI (New England Biolabs) for 2h at 37 C. The fragments were purified using Qiaquick PCR columns (Qiagen), analyzed on an ABI 3130xL genetic analyzer (Applied Biosystems) with peak positions identified by using a set of X-rhodamine (ROX)-labeled MapMarker1000 molecular weight standards (BioVentures). The raw capillary electrophoresis data was processed using Attagraph software (Attagene).
Take `Cc1cc(C(=C2C=CC(=Nc3ccc(S(=O)(=O)O)cc3)C=C2)c2ccc(Nc3ccc(S(=O)(=O)O)cc3)cc2)cc(S(=O)(=O)O)c1N`: the call was inactive.
For `O=P(O)(O)CCC(F)(F)C(F)(F)C(F)(F)C(F)(F)C(F)(F)C(F)(F)C(F)(F)C(F)(F)F` the value was “inactive”; for `C=CC(=O)OCCC(F)(F)C(F)(F)C(F)(F)C(F)(F)C(F)(F)C(F)(F)C(F)(F)C(F)(F)F`, “inactive”; for `c1ccc2c(c1)CCC2`, “inactive”.
Under `O=C1C=CC(=O)N1c1cccc(N2C(=O)C=CC2=O)c1` stands “inactive”; under `Cc1ccc(S(=O)(=O)O)cc1`, “inactive”; under `CNNCc1ccc(C(=O)NC(C)C)cc1`, “inactive”.
With `c1cc2cccc3c4cccc5cccc(c(c1)c23)c54`, the outcome was inactive.
For `COc1cc(OC)nc(NC(=O)NS(=O)(=O)Nc2ccccc2C(=O)N(C)C)n1` the value was “inactive”; for `FC(F)(F)C(F)(F)C(F)(F)Br`, “inactive”.
Consider `CCCCCCOC(=O)c1ccc(O)cc1`, for which the call was inactive.
Consider `COc1ccc(C#N)cc1`, for which the outcome was inactive.
`CC1CCC(CO)CC1` (stereo not given): the call was inactive.
Under `c1cnc2c(c1)ccc1cccnc12` stands “inactive”; under `O=C(Nc1cccc([N+](=O)[O-])c1)c1cc2ccccc2cc1O`, “inactive”; under `Cc1ccc2ccc3ccc(C)cc3c2c1`, “inactive”.
Consider `CCc1cccc(CC)c1NC(=O)C(=O)O`, for which the compound was classed as inactive.
For `Cc1ccccc1OCC(=O)O` the value was “inactive”.
Under `C=CC(=O)OCCC(F)(F)C(F)(F)C(F)(F)C(F)(F)C(F)(F)C(F)(F)F` stands “inactive”; under `Nc1cc(Cl)c(-c2cc(Cl)c(N)cc2Cl)cc1Cl`, “inactive”.
Under `O=C(O)CCC(F)(F)C(F)(F)C(F)(F)C(F)(F)C(F)(F)F` stands “inactive”; under `Cc1ccc(C)c(S(=O)(=O)O)c1`, “inactive”.
`CCCC=O`: the call was inactive.
With `CC(C)(O)C(=O)c1ccccc1`, the outcome was inactive.
For `Cc1ccccc1C(OCCN(C)C)c1ccccc1` (stereo not given) the value was “inactive”; for `O=C(NCc1ncc(C(F)(F)F)cc1Cl)c1c(Cl)cccc1Cl`, “inactive”.
Under `CN(CCO)S(=O)(=O)C(F)(F)C(F)(F)C(F)(F)C(F)(F)C(F)(F)C(F)(F)C(F)(F)C(F)(F)F` stands “inactive”; under `O=S(=O)(O)c1ccc2cc(O)ccc2c1`, “inactive”.
For `CCN(CC)CC` the value was “inactive”; for `Nc1ccn([C@@H]2O[C@H](CO)[C@@H](O)C2O)c(=O)n1` (stereo not given in full), “inactive”; for `COC(O)c1ccccc1` (stereo not given), “inactive”.
`CCC(=O)C=Cc1ccc(OC)cc1`: the outcome was inactive.
For `Cc1ccc(C(=O)c2ccccc2)cc1` the value was “inactive”; for `CC1CNCC(C)O1` (stereo not given), “inactive”; for `CC(C)c1c(C(=O)Nc2ccccc2)c(-c2ccccc2)c(-c2ccc(F)cc2)n1CC[C@@H](O)C[C@@H](O)CC(=O)O`, “inactive”.
For `CC[N+](CC)(CC)Cc1ccccc1` the value was “inactive”; for `O=C(O)C(F)(F)OC(F)(F)C(F)(F)OC(F)(F)C(F)(F)OC(F)(F)C(F)(F)C(F)(F)C(F)(F)F`, “inactive”; for `CCCCc1ccc2ccccc2c1S(=O)(=O)O`, “inactive”.
Under `CCOCCOCC` stands “inactive”.
For `CC(C)CCOCCC(C)C`, the result was inactive.

These data come from PubChem BioAssay (EPA / NIEHS).
